High-throughput results (PubChem BioAssay)
Pol beta inh = inhibitors of human DNA polymerase beta. Pol beta primer extension/strand displacement, fluorescence kinetic. Potency, µM (doses to about 114 µM), without a hit: at the highest dose activity change, negative = inhibition, hits mostly inhibitors. 340,000 compounds, 1.3% hits. AID 485314; further: on the % scale 0 is the no-effect control and ±100 the full control effect
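Pol beta (10 nM) and compounds were preincubated 15 min at room temperature, then 50 nM substrate (final) started primer extension/strand displacement. Reads were taken at 0 and 10 min; concentration-response data were fitted to a four-parameter Hill equation.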
Pol iota inh = blocks human DNA polymerase iota activity; 390,000 compounds, 1% hits; AID 588590; Pol iota fluorescent replication assay, 10 min; Q9UNA4; Potency, µM (highest dose often 115 µM), for the others: top-dose activity, negative = inhibition, actives largely listed as inhibitors
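Pol iota at 10 nM preincubated 15 min with compounds at room temperature; reaction started with fluorescent substrate, 50 nM final. Fluorescence read kinetically at 0 and 10 min; buffer-only wells as negative control.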
APEX1 inh = blocks human APE1 abasic DNA cleavage | P27695 | recombinant APE1, TAMRA/BHQ-2 abasic DNA cleavage fluorescence | Potency, µM (titrated, usually from 65.8 µM), for inactives: top-dose activity change, negative = inhibition, actives largely listed as inhibitors | 350,000 compounds, 0.35% hits;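 further: plate controls were vehicle for no effect and reference inhibitor for full effect; nearly all actives have a fitted effect of over 55% in size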
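Endonuclease cleavage of a quenched abasic-site DNA duplex (50 nM) by APE1 (0.75 nM) was tracked by TAMRA dequenching. Compounds were preincubated with enzyme 15 min at room temperature; data normalized to buffer-only and DMSO wells plus NSC13755 control.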
Pol kappa inh = DNA polymerase kappa (human) inhibition | 400,000 compounds, 0.53% hits | AID 588579 | purified Pol kappa, fluorescent DNA synthesis assay, 10 min | Q9UBT6 | Potency, µM (highest dose often 107 µM), without a hit: at the highest dose activity, negative = inhibition, most hits filed as inhibitors; further: on the % scale 0 is the no-effect control and ±100 the full control effect
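Enzyme at 10 nM met test compounds for 15 min at room temperature. Substrate addition (50 nM final) began the reaction, which was monitored by fluorescence at 0 and 10 min.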
POLH inh = DNA polymerase eta (human) inhibition | recombinant Pol eta, fluorescent DNA replication assay | Potency, µM (titrated, usually from 114 µM), without a hit: at the top dose activity change, negative = inhibition, hits mostly inhibitors | Q9Y253 | 390,000 compounds, 1.2% hits; further: on the % scale 0 is the no-effect control and ±100 the full control effect
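Pol eta (10 nM) was preincubated with compounds for 15 min at room temperature, after which fluorescent replication substrate (50 nM final) was added to start the reaction. Fluorescence was read kinetically at 0 and 10 min.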
L3MBTL1 inh = inhibitors of human L3MBTL1 | 230,000 compounds, 0.66% hits | AlphaScreen L3MBTL1–H3K9me1 peptide binding | Potency, µM (top dose mostly 57.1 µM), inactives show at the top dose activity, negative = inhibition, usual class: inhibitors | AID 485360; further: on the % scale 0 is the no-effect control and ±100 the full control effect; nearly all actives have a fitted effect of over 60% in size
Target sequence (Q9Y468 whole entry, looked up): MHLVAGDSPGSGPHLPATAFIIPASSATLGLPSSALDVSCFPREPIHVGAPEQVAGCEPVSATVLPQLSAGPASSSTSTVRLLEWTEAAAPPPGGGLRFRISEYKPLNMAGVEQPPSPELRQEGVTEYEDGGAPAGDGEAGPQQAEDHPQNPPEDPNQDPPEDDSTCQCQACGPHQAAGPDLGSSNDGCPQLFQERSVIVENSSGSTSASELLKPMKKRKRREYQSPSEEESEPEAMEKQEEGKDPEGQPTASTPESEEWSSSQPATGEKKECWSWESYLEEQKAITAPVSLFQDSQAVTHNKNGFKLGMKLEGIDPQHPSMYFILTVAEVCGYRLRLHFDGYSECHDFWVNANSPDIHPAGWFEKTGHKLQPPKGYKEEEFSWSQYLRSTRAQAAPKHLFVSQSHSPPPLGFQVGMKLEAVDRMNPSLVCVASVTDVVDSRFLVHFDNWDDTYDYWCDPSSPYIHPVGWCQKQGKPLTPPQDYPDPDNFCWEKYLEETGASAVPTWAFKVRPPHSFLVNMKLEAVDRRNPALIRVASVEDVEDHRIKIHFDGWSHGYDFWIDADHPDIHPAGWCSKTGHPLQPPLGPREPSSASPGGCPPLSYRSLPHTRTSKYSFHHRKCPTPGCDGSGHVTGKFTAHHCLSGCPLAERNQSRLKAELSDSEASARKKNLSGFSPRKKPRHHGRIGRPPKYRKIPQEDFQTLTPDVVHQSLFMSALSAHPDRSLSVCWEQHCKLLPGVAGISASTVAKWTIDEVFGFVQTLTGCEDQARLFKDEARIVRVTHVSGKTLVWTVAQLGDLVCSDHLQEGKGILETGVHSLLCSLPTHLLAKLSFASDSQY
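AlphaScreen proximity signal between nickel-chelate acceptor and streptavidin donor beads (final 10 ug/mL) reports binding of 50 nM L3MBTL1 to 75 nM biotin-H3 K9me1 peptide; complex incubated with compounds 30 min at room temperature; cefsulodin titration as control.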
An asterisk follows results filed as active; ? = inconclusive; · = not tested or not shown; [ ] = remark or other dose. A selection: hits, their analogues and other compounds. The true share with any hit is near 2.5%. The call rests on the fitted dose curve; in most records, active means well fitted curve in the direction sought with a large enough effect; inconclusive means small, poorly fitted or top-dose-only effect, or another doubt; inactive means no such curve, though single readings can be large; an effect the other way counts as inactive or inconclusive. Potency means the concentration at half of the fitted maximal effect.

SMILES	Pol beta inh	Pol iota inh	APEX1 inh	Pol kappa inh	POLH inh	L3MBTL1 inh
Cc1sc2nc(SCc3ccc(C(=O)O)cc3)n(Cc3ccco3)c(=O)c2c1C	?	?	3%	-5%	79µM*	-25%
Cc1cccc(C(=O)Nc2nnc(S(=O)(=O)N3CCCc4ccccc43)s2)c1	-17%	16%	·	-17%	?	·
CCc1ccc2nc(NC(=O)c3ccc(N4C(=O)CCC4=O)cc3)sc2c1	27%	7%	-6%	-14%	-15%	·
CCCCNc1ncnc2oc(-c3ccco3)c(-c3ccco3)c12	·	71µM*	·	?	·	·
CCOC(=O)N1CCC(NC(=O)c2cccc3c2C(=O)N(c2ccc(OC)cc2)C3)CC1	10µM*	?	?	50µM*	18µM*	·
C[C@H](CO)N1C[C@H](C)[C@@H](CN(C)C(=O)c2cc(-c3ccccc3)on2)OCc2cn(nn2)CCCC1=O	·	·	·	·	1%	·
O=C(CSc1ccccc1)N1CCN(S(=O)(=O)c2ccccc2F)CC1	45µM*	50µM*	-7%	-39%	?	·
O=C(COC(=O)/C=C/c1ccco1)NCc1ccccc1	?	171%	?	-11%	-12%	-8%
O=C(Nc1ccccc1)N1CCCC2CCCCC21 (configuration not stated)	-1%	6%	-2%	-17%	-15%	-3%
CCOC(=O)c1ccc(N2C(=O)c3[nH]nc(-c4ccc(C)cc4)c3C2c2cccs2)cc1 (configuration not stated)	21%	-6%	·	-13%	0%	·
COc1ccc(S(=O)(=O)N2CCOCC2)cc1NC(=O)COC(=O)c1ccc([N+](=O)[O-])s1	·	89µM*	?	-24%	?	?
CC(C)[C@H](NC(=O)C1CCC(CNC(=O)[C@@H]2CCCN2C(=O)OC(C)(C)C)CC1)C(=O)O (some centres not stated)	-1%	-4%	-3%	4%	-23%	·
CCCCC[C@@H](/C=C/C1C(=O)C=C[C@H]1C/C=C\CCCC(=O)O)OC(C)=O (some centres not stated)	·	?	·	-19%	45µM*	·
COc1cccc(N2CCN(C(=O)NC3CCCCC3)CC2)c1	0%	19%	0%	-5%	-3%	-6%[11.4 µM]
CCn1cc(/C=N/NC(=O)COc2cccc3cccnc23)c2ccccc21	13µM*	?	-6%	-2%	?	7%
Cc1ccccc1NC(=O)C1Cc2ccccc2C(=O)O1 (configuration not stated)	-8%	6%	4%	-6%	-9%	0%
NC(=O)COC(=O)c1c2c(nc3ccccc13)CCCCC2	25%	10%	-9%	2%	-2%	13%
CCC1CCCCN1C(=O)c1ccc([N+](=O)[O-])o1 (configuration not stated)	-27%	7%	39%	-12%	-3%	·
CCN1CCN(CCNC(=O)c2cc(Cl)c(NC(=O)C3=C(C)OCCS3)cc2OC)CC1	0%	-3%	22%	6%	3%	·
COc1ccc(N2C(=O)C(CC(N)=O)N(NC(=O)CCc3ccccc3)C2=O)cc1 (configuration not stated)	22µM*	15%	-7%	6%	-10%	21%
CC(=O)N(CN1C(=O)c2ccccc2C1=O)c1cccc(C)c1	10%	1%	-2%	-2%	-4%	-3%
CCc1ccc(OCc2nc(-c3ccc(-n4cccc4)cc3)no2)cc1	22%	-5%	·	7%	·	·
Cn1cnnc1Sc1ccc(/C=C/C(=O)c2ccc(O)cc2)cc1[N+](=O)[O-]	39%	?	?	-10%	50µM*	5%
NC(=O)CSc1nc2scc(-c3ccco3)c2c(=O)n1-c1ccccc1	?	11µM*	11%	45µM*	79µM*	·
Cc1ccc2c(c1)C1OCCC1C1N2C(=O)C2C(C(=O)O)C3C=CC21O3 (configuration not stated)	40µM*	?	?	-30%	?	·
SMILES	Pol beta inh	Pol iota inh	APEX1 inh	Pol kappa inh	POLH inh	L3MBTL1 inh
O=C(O)c1cccc(N/N=C/c2cn(-c3ccccc3)nc2-c2cccs2)c1	?	61%	-1%	-18%	79µM*	-27%
O=C(CCCN1C(=O)/C(=C/c2cccs2)SC1=S)Nc1ccccn1	-25%	-13%	2%	-1%	-19%	35µM*
COc1ccc(S(=O)(=O)N2CN(Cc3ccco3)c3nc4ccccc4nc32)cc1	-11%	?	2%	-9%	79µM*	·
O=C(O)/C(=N/NC(=O)c1ccc(Cl)cc1)c1ccccc1	25µM*	8%	1%	1%	-14%	9%
Cc1ccc(-c2csc(NC(=O)c3ccc([N+](=O)[O-])o3)n2)cc1	1%	-7%	-14%	1%	79µM*	·
Cc1ccc(NC(=O)CCS(=O)(=O)c2cc3c4c(c2)CCN4C(=O)CC3)c(C)c1	18%	14%	·	-2%	-18%	·
Cc1nn(CCC(=O)O)c2nc(-c3cccnc3)cc(C(F)(F)F)c12	-1%	-10%	?	4%	-9%	3%
COc1ccc(-c2cc(C(F)(F)F)n3nc(C(=O)NCC45CC6CC(CC(C6)C4)C5)cc3n2)cc1	?	89µM*	·	-20%	-5%	·
COc1cccc(C(=O)Nc2nnc(S(=O)(=O)N3CCCc4ccccc43)s2)c1	-18%	41%	·	-9%	50µM*	·
Cc1nn(-c2ccccc2)c2sc(C(=O)Nc3cccc(Br)c3)cc12	?	-11%	·	9%	-18%	·
O=C(COC(=O)c1ccccc1)Nc1ccc2[nH]c(=O)[nH]c2c1	·	-3%	-3%	-20%	-2%	0%
C=CCc1ccccc1OCC(O)CN1CCN(c2ccccc2)CC1 (configuration not stated)	-5%	79µM*	·	?	-18%	·
NN=C1c2cc(S(=O)(=O)NCCO)ccc2-c2ccc(S(=O)(=O)NCCO)cc21	·	3%	·	-14%	·	·
CCOc1cccc2cc(-c3nnc(NCc4ccc5c(c4)OCO5)s3)c(=O)oc12	?	10%	-2%	-7%	4µM*	4%
O=C(Nc1ccc2c(c1)OCO2)c1cc2ncc(Br)cn2n1	28µM*	?	-5%	-41%	3.5µM*	·
COc1ccc(Cc2nnc(N/N=C/c3ccc(O)cc3)[nH]c2=O)cc1OC	9%	-5%	-1%	-5%	-12%	18µM*
COC(=O)c1cc(CSc2nc3ccccc3c(=O)n2C)oc1C	-12%	37%	35%	-12%	-13%	·
COc1cccc(/C=C/c2nccc3ccccc23)c1OC	·	39%	·	3%	·	·
COc1cc(/C=C2\COC/C(=C\c3ccc(O)c(OC)c3)C2=O)ccc1O	3%	?	-2%	-8%	?	?
CCCCN1C(=O)C(=O)N(CC(=O)Nc2sc(CC)cc2C(=O)OCC)C1=O	·	79µM*	-22%	-6%	1%	-4%
O=C(CSc1nc2c([nH]c3ccccc32)c(=O)n1-c1ccc(F)cc1)Nc1ccc2c(c1)OCCO2	31%	-14%	·	0%[60.1 µM]	-19%	·
Nn1c(SCC(=O)NC2CCCCC2)nnc1C1CC1	0.32µM*	1%	-5%	-18%	1%	-6%[11.4 µM]
